Screening data deposited in PubChem by several laboratories.
NR3A LBD binder: modulates the human NR3A ligand-binding domain. NR3A LBD differential scanning fluorimetry, Tm shift; 0% = protein alone, 100% = glycine-bound protein. Tm shift relative to glycine control, % at 25 µM. hit rate 2.5% among 340,000. AID 1259313;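 active = melting temperature shift of at least 10% of the positive control shift, at one fixed dose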
SUMO HTRF inh: blocks human SUMOylation mediated by UBC9; HTRF SUMOylation assay, SAE1/SAE2 + UBC9, in vitro; AID 2006; inhibition, % at 35 µM; hit rate 0.36% among 290,000; in the data active = inhibition above about 50%, passing the limit was not always enough
Target sequence (P63279 whole entry, looked up): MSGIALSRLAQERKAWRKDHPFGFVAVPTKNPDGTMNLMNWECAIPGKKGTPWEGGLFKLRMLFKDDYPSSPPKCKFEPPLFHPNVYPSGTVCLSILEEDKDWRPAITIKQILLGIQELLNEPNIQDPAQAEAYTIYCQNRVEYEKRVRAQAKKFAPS
UBC13 inh: inhibitors of human UBC13 polyubiquitin chain formation; inhibition, % at 20 µM; hit rate 0.47% among 330,000; TR-FRET; AID 485273; P61088; in the data active = inhibition above about 45%, passing the limit was not always enough
Target sequence (P61088 whole entry, looked up): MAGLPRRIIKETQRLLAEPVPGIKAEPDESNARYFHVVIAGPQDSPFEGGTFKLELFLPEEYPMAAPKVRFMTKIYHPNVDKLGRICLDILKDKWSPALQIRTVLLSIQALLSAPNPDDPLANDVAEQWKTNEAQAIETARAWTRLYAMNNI
sPLA2-III inh: Inhibits HGIII-sPLA2 liposome hydrolysis, primary screen; Q9NZ20; inhibition, % at 12.2 µM; QFRET BODIPY PC-A2 liposome hydrolysis, fluorescence; hit rate 0.56% among 370,000; AID 743126;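 active = inhibition above mean plus 3 SD of compounds lying within the high and low control bounds, cut at about 19% in these data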
Numbers stand for hits; i = inactive; ? = inconclusive; nt = not tested or not shown. The list is not random: actives were taken first. Their share in the collection is about 3.3%.

SMILES	NR3A LBD binder	SUMO HTRF inh	UBC13 inh	sPLA2-III inh
Cc1ccc2c(c1)C1CS(=O)(=O)N(CC(C)C)CN1C2 (configuration not stated)	nt	nt	nt	i
COC(=O)c1cc(-c2cccc(C(F)(F)F)c2)c(=O)n2c1CCC2	nt	nt	nt	i
COc1cc(NC(=S)NCc2ccco2)cc(OC)c1OC	19	i	i	i
COc1ccc2nc(N/C(N)=N/C(=S)Nc3ccccc3)nc(C)c2c1	18.6	i	i	i
COc1ccc(CCNC(=O)c2c(N)[nH]c(C(=O)c3ccccc3)c2-c2ccc(N(C)C)cc2)cc1	nt	nt	nt	i
CCOC(=O)[C@@]12CN(C(=O)OC(C)(C)C)CC=C1N(Cc1ccc(OC)cc1)C(=O)[C@H]2CC(=O)NCc1ccccc1	nt	nt	nt	i
O=[N+]([O-])c1cc(CN2CCOCC2)c2cccnc2c1O	i	89	nt	nt
Cc1cccc(NC(=O)c2nc[nH]c2C(=O)NCCN(CCNC(=O)c2[nH]cnc2C(=O)Nc2cccc(C)c2)CCNC(=O)c2[nH]cnc2C(=O)Nc2cccc(C)c2)c1	14	nt	i	i
Cn1c(-c2ccc(C=O)s2)nc2ccccc21	i	56.2	i	i
CCN(C(=S)Nc1cccnc1)c1ccccc1	i	i	i	i
CCOc1ccc(NC(=O)Nc2cccc(C(=O)O)c2)cc1	i	i	i	i
COc1ccc(/C=C/c2ccc3c(Br)ccc(O)c3n2)cc1	i	i	i	i
CC(C)(C)c1ccc(C(=O)NC(=S)Nc2sc3c(c2C#N)CCC3)cc1	i	i	i	i
COc1ccc(OC)c(NC(=O)c2cc(-c3cc(C)cc(C)c3O)n[nH]2)c1	20.0	i	i	i
O=S(=O)(c1cccc(Cl)c1)N1CCC(c2nc3ccccc3[nH]2)CC1	27.2	i	i	i
Cc1cc(Nc2ccc(Cl)cc2)nc(-c2ccccc2O)n1	35.4	i	?	i
Cc1ccccc1NC(=O)/C(C#N)=C\c1ccsc1	i	i	i	i
Nc1nc(Cl)cc(N2CCC(c3cc(-c4ccc(Cl)cc4)n[nH]3)CC2)n1	17	i	i	i
Cc1nnc(SCC(=O)Nc2ccc(-c3nc4ccccc4s3)cc2)s1	30	i	nt	i
CC(COc1ccc(Br)cc1)CN1CCC(C(O)(c2ccccc2)c2ccccc2)CC1 (configuration not stated)	nt	nt	nt	i
Cc1ccc(S(=O)(=O)N(C)C)cc1NC(=S)Nc1cccc2ccccc12	i	92	i	i
CCC(=O)N1CCN(CCN=CC2=C(O)CC(C)(C)CC2=O)CC1	12.7	i	i	i
N/C(=N\OC(=O)c1ccccc1Br)c1ccc([N+](=O)[O-])cc1	11.1	i	i	i
O=C(Nc1ccccc1)Nc1nc2ncccn2c1-c1ccc(F)c(F)c1	nt	nt	nt	i
O=C(CNc1cccc2ccccc12)N/N=C/c1cccc(Oc2ccccc2)c1	17	i	i	i
SMILES	NR3A LBD binder	SUMO HTRF inh	UBC13 inh	sPLA2-III inh
Cc1ccc(NC(=O)/C(C#N)=C/c2ccsc2)c(C)c1	12	i	i	i
Cc1ccc(C(=O)Nc2nnc(NC(=S)Nc3ccccc3)s2)cc1	32	i	i	i
Cc1ccc(NC(=O)Cn2nnc(C(=O)NCc3cccs3)c2N)cc1F	32	i	i	i
O=C(NCCCN1CCCC1=O)c1cc(-c2ccc(F)cc2)nc2ccccc12	i	nt	i	i
O=C(N/N=C/c1c[nH]c2ccccc12)c1ccn[nH]1	10.8	i	i	i
COC(=O)C1CN(Cc2ccc(OC)cc2)CCS(=O)(=O)N1Cc1ccc(F)cc1 (configuration not stated)	nt	nt	nt	i
COc1ccc(OCC(=O)Nc2ccc(N3CCN(C(=O)c4ccccc4C)CC3)cc2)cc1	18	i	i	i
Cc1ccc(NC(=O)CCN2C(=O)C3C4CCC(C4)C3C2=O)cc1Cl (configuration not stated)	18.4	i	i	i
Cc1cccc(C2=NN(c3ccccc3)[C@@H](C(=O)N3CCOC3=O)[C@@H]2c2ccc(Cl)cc2)c1	11	nt	nt	i
NC(=O)N/N=C\c1cc(Br)ccc1O	i	i	i	i
COC(=O)c1ccc(Cn2ccc3ccc(-c4ccc5ccn(Cc6ccccc6)c5c4)cc32)cc1	nt	nt	nt	i
COc1ccccc1Oc1cc(-n2nc(C)cc2C)ncn1	10	i	i	i
COc1ccccc1OCCNC(=O)c1cccc(S(=O)(=O)N2CCN(C)CC2)c1	i	i	i	i
O=C(CN1C(=O)NC(Cc2c[nH]c3ccccc23)C1=O)NCCc1ccccc1 (configuration not stated)	i	i	i	i
CC(=O)N1CCN(C(=O)CN2C(=O)CC(C)(C)S(=O)(=O)c3ccccc32)CC1	nt	nt	nt	i
Nc1nc(-c2ccccc2)cn1N	11	i	i	i
O=S(=O)(c1ccc(Cl)s1)N1CCC(c2nc3ccccc3o2)CC1	nt	nt	nt	i
O=C1C=C[C@H]2CC[C@@H](O)[C@@H]1[C@@H]2Sc1ccccc1	nt	nt	nt	i
CC(=O)N(\C=C/C=C/C=C1\Sc2ccccc2C1=O)c1ccccc1	i	69.3	i	i
COc1ccc2cc(-c3cn(C(=O)N(c4ccccc4)c4ccccc4)nn3)ccc2c1	nt	nt	nt	i
CCCC[C@H](C(=O)N(C)c1ccccc1)[C@@H](O)c1ccc2ccccc2c1	nt	nt	nt	i
CN(CC(=O)OCC(=O)Nc1ccccc1)S(=O)(=O)c1ccc(Cl)cc1	18	i	i	i
COC[C@@H]1CCCN1c1ccc2c(c1)O[C@H]1CCN(C1)S2(=O)=O	nt	nt	nt	i
Cc1ccc(S(=O)(=O)Nc2cc(=O)[nH]c(SCc3ccc(Cl)cc3)n2)cc1	11.3	i	nt	i
COc1ccc(-c2cn(CCc3c[nH]c4ccccc34)nn2)cc1	19.4	i	i	i
SMILES	NR3A LBD binder	SUMO HTRF inh	UBC13 inh	sPLA2-III inh
COCc1cccc(-c2cc(C(=O)OC)c3n(c2=O)CCC3)c1	nt	nt	nt	i
O=C1NC(=Nc2ccccc2Cl)S/C1=C\c1cccc([N+](=O)[O-])c1	i	i	i	i
CCCCn1c(O)c(/C=C2\C=Nc3ccccc32)c(=O)[nH]c1=O	i	i	i	i
O=C1NC(=S)S/C1=C\c1cccc([N+](=O)[O-])c1	12	nt	nt	i
Oc1ccccc1-c1nc(NCc2ccccc2)c2ccccc2n1	16	i	i	i
Cn1c2ccccc2c2cc(/C=N/NC(=O)c3ccc(N)cc3)ccc21	17	i	i	i
COc1ccc(C(=O)Nc2nc3ccccc3s2)cc1	25.6	i	i	i
N/C(Cc1ccc([N+](=O)[O-])cc1)=N\OC(=O)c1ccccc1Br	11.6	i	i	i
COc1ccc(OCC(=O)NNC(=S)NC(=O)C2CCCCC2)cc1	nt	i	i	i
CC(C)C[C@@H](CO)N1Cc2nnn(Cc3ccccc3)c2-c2ccccc2S1(=O)=O	nt	nt	nt	i
Nc1ccc(C(=O)N/N=C/c2cn(Cc3ccccc3)c3ccccc23)cc1	i	i	i	i
C=CCn1c(COc2ccccc2)nnc1SCC(=O)c1ccc(-c2ccccc2)cc1	nt	nt	nt	i
O=C1C(NC(=O)C(F)(F)Br)CCCCN1Cc1cccc(C(F)(F)F)c1 (configuration not stated)	nt	nt	nt	i
